NCOA2 inhibitor = inhibition of GAL4-SRC2 driven luciferase reporter, primary screen, SRC2 inhibitor project, cell-based, luminescence; inhibition, % at 9 µM; AID 651957, 2012; HEK293 GAL4-SRC2 luciferase reporter; 370,000 tested, 0.17% active;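 active = inhibition above the mean inhibition of all tested compounds plus 3 SD, set per campaign, cut at about 52% in these data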;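 note: 0% = DMSO treated cells and 100% = cells given Gossypol at 36 µM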
NR2F2 inh = NR2F2 transcriptional activity inhibitors, primary screen, cell-based, luciferase reporter, HEK293T, luminescence; COUP transcription factor 2 (Homo sapiens), P24468; HEK293T NGFI-A luciferase reporter; inhibition, % at 8.6 µM; 370,000 tested, 0.7% active;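 active = inhibition above a per-plate cutoff, mean inhibition of test wells between control levels plus 3 SD, cut at about 38% in these data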;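 note: cells cotransfected with COUP-TFII expression vector driving the NGFI-A reporter; 0% = median of COUP-TF2 test wells and 100% = reporter-only cells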
Target sequence (P24468 whole entry, looked up): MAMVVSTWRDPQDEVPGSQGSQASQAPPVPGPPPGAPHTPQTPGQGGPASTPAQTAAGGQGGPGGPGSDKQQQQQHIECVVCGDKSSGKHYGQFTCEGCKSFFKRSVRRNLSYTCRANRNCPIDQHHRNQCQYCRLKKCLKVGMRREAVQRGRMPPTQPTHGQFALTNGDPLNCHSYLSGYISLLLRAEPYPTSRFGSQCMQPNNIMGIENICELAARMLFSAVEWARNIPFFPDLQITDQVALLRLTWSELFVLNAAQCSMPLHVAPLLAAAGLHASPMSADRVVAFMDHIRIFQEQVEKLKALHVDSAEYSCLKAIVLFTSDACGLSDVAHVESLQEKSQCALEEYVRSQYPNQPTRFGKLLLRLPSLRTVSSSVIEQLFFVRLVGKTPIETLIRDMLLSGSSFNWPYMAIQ
GalR3 antag = GalR3 antagonists in HEK293 cells, primary screen, cell-based, fluorescence readout. HEK293 GalR3-CNG cAMP membrane potential fluorescence; galR3 body fused to GalR1 C-terminus. Galanin receptor type 3 (Homo sapiens), O60755. inhibition, % at 3 µM. 360,000 tested, 0.44% active. AID 651719, 2012;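 active = inhibition above the screen-wide average plus 3 SD, cut at about 13% in these data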;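 note: forskolin and galanin both at EC90 stimulate the cells; cAMP rise reported by CNG channel membrane potential dye signal; 0% = forskolin plus galanin with DMSO and 100% = forskolin alone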
SRC1 inh = SRC1 coactivator transcriptional activity inhibitors, primary screen, cell-based, luminescence; inhibition, % at 3.6 µM; AID 588354, 2011; HEK293 GAL4-SRC1 luciferase reporter; Nuclear receptor coactivator 1 (Homo sapiens), Q15788; 360,000 tested, 0.12% active;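 active = inhibition above the campaign mean plus 3 SD, with each screening campaign given its own cutoff, cut at about 60% in these data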;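 note: 0% = DMSO treated cells and 100% = gossypol at 36 µM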
NR5A2 inv ag = LRH-1 (NR5A2) inverse agonists, primary screen, cell-based, luminescence, HEK293T, StAR-luciferase reporter; LRH-1 transfected, 24 h; inhibition, % at 3.6 µM; 360,000 tested, 0.13% active; Nuclear receptor subfamily 5 group A member 2 (Homo sapiens), O00482;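 active = inhibition above the mean inhibition of all tested compounds plus 3 SD, cut at about 73% in these data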;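 note: 0% = DMSO wells and 100% = reporter-only cells lacking LRH-1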
NCOA3 inh = SRC3 coactivator transcriptional activity inhibitors, primary screen, cell-based, luminescence | 360,000 tested, 0.17% active | inhibition, % at 3.6 µM | Nuclear receptor coactivator 3 (Homo sapiens), Q9Y6Q9 | AID 588352, 2011 | HEK293 GAL4-SRC3 luciferase reporter;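 active = inhibition above a per-campaign cutoff, the mean of all compounds plus 3 SD, cut at about 60% in these data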;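 note: 0% = DMSO-treated cells and 100% = gossypol-treated cells at 36 µM; higher means less SRC3-driven luciferase light from the GAL4 reporter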
GalR3 antag conf = GalR3 antagonist hit confirmation, cell-based, fluorescence, triplicate; shares compounds with GalR3 antag; HEK293 GalR3 CNG cAMP biosensor, membrane potential fluorescence; galR3 fused to GalR1 carboxy tail; challenged with forskolin and galanin at EC90; inhibition, % at 3 µM; 1,600 tested, 59% active; AID 652245, 2013;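 active = inhibition above the primary screen's cutoff, the mean inhibition of all screened compounds plus 3 SD, cut at about 13% in these data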;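 note: 0% = forskolin plus galanin and 100% = forskolin alone with DMSO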
HEK-CNG parental = nonspecific cAMP agonists in parental HEK-CNG cells, counter-screen for GalR3 antagonist project, cell-based, fluorescence, high throughput; 1,600 tested, 10% active; HEK293-CNG parental cells, cAMP membrane potential fluorescence; normalised: DMSO wells 0%, forskolin wells 100%; activation, % at 3 µM; shares compounds with GalR3 antag; in the data active = activation above about 1.3%
VP16 Luc counter = Gal4-VP16 luciferase reporter inhibitors, counter-screen for COUP-TFII antagonist project, cell-based, luminescence, HEK293; shares compounds with NR2F2 inh; inhibition, % at 8.5 µM; 2,500 tested, 25% active; AID 687007, 2013; in the data active = inhibition above about 13%
NR2F2 inh conf = NR2F2 transcriptional activity inhibitors, confirmation, cell-based, luciferase reporter, HEK293, triplicate | shares compounds with NR2F2 inh | HEK293 NGFI-A luciferase reporter, luminescence | inhibition, % at 8.5 µM | 2,500 tested, 45% active | AID 687008, 2013;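 active = mean inhibition over three repeats above a set limit taken from the earlier primary screen, cut at about 38% in these data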;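 note: 100% = cells given the luciferase reporter alone without the COUP-TF2 vector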
* marks the source's active call; other numbers are inactive results; / = not tested or not shown. In the library only some 1.1% were active in any assay of this set; here they are far more common.

SMILES	NCOA2 inhibitor	NR2F2 inh	GalR3 antag	SRC1 inh	NR5A2 inv ag	NCOA3 inh	GalR3 antag conf	HEK-CNG parental	VP16 Luc counter	NR2F2 inh conf
COC(=O)[C@]12C[C@H](CC(=O)N3CCCC3)C(=O)N(Cc3ccccc3)C1=C[C@H](C1CCCC1)O[C@@H]2C	-2	-15	-6	/	/	/	/	/	/	/
COc1ccc(OC)c(NC(=O)c2cccc3c2C(=O)N(C2CCCCC2)C3)c1	13	-19	0	3	5	11	/	/	/	/
COc1cc(S(=O)(=O)NCc2ccncc2)ccc1Br	16	56*	63*	5	26	13	90*	0	8	44*
CCN(CC)S(=O)(=O)c1ccc(/C=C/C(=O)Nc2ccc(N3CCOCC3)cc2)cc1	20	13	5	-13	17	22	/	/	/	/
COc1ccccc1-[n+]1c(C)cc(/C=C2\Sc3ccccc3N2C)cc1C	0	82*	44*	62*	84*	69*	107*	0	-11	89*
CC(C)(C)c1ccc(-n2ncc3c2CCCC3NC(=O)C2(C(N)=O)CC2)cc1 (stereo not drawn)	27	65*	92*	-12	30	29	114*	0	-8	60*
CCC(NC(=O)Nc1nnc(C(F)(F)F)s1)(C(F)(F)F)C(F)(F)F	24	67*	58*	56	62	76*	84*	0	17*	60*
Cc1ccc(C)c(C(=O)c2ccccc2NC(=O)c2ccccn2)c1	4	-2	-10	8	2	10	/	/	/	/
COC(=O)[C@]12C[C@H](CC(=O)NCC34CC5CC(CC(C5)C3)C4)C(=O)N(CCC3=CCCCC3)C1=C[C@H](C(C)C)O[C@@H]2C1CC1	9	12	/	/	/	/	/	/	/	/
CSc1ccc(C(=O)C2CCCN(C(=O)CCc3c(C)nn(C)c3C)C2)cc1 (stereo not drawn)	20	58*	86*	7	25	11	95*	0	-2	34
COc1ccccc1C(=O)O/N=C(\N)c1ccccn1	-15	-29	-2	-201	-125	-64	/	/	/	/
COC(=O)C1CN(Cc2cn(Cc3ccc(C)cc3)nn2)CCS(=O)(=O)N1Cc1ccc(F)cc1 (stereo not drawn)	17	9	/	/	/	/	/	/	/	/
CC(Sc1nc(NCc2ccccc2)nc(N(C)C)n1)C(=O)Nc1ccccc1 (stereo not drawn)	13	-2	-6	9	6	7	/	/	/	/
N[C@H](C(=O)N[C@@H](Cc1ccccc1)C(=O)N1CCC2CCN(S(=O)(=O)c3ccccc3)CC21)c1ccccc1 (stereo partly drawn)	-32	-59	/	/	/	/	/	/	/	/
CCN1/C(=C/c2sc(-c3ccccc3C)c[n+]2C)Sc2ccccc21	35	90*	51*	42	90*	80*	72*	2.2*	16*	86*
